Results: PubChem BioAssay (Tox21)
Results filed as inconclusive are left out. The source made the active and inactive calls. Unless noted, calls come from the whole dose curve; as a rule, active = well fitted curve in the direction sought with a large enough effect in the repeat runs; inconclusive = weak or mixed curves; inactive = no such curve, though single readings can be large; an effect the other way counts as inactive or inconclusive.

How the values were obtained:
[1] = qHTS assay to identify small molecule antagonists of the glucocorticoid receptor (GR) signaling pathway - cell viability counter screen (AID 720693); note: nearly all actives have a fitted effect of over 55% in size
[2] = qHTS assay for identifying genotoxic compounds that show differential cytotoxicity against isogenic chicken DT40 cell lines with known DNA damage response pathways - wild type cell line (AID 743012); note: nearly all actives have a fitted effect of over 60% in size; note: potency is the fitted concentration of half-maximal effect
Outline: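 300 wt DT40 cells/well; cpd (DMSO) pintool-transferred after ~0.5 h at 37 C/5% CO2; 40 h incubation; CellTiter-Glo added, 30 min RT; luminescence read.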

[3] = qHTS assay for identifying genotoxic compounds that show differential cytotoxicity against isogenic chicken DT40 cell lines with known DNA damage response pathways - Rev3 mutant cell line (AID 743014); note: nearly all actives have a fitted effect of over 55% in size; note: potency is the fitted concentration of half-maximal effect
[4] = qHTS assay for identifying genotoxic compounds that show differential cytotoxicity against isogenic chicken DT40 cell lines with known DNA damage response pathways - Rad54/Ku70 mutant cell line (AID 743015); note: nearly all actives have a fitted effect of over 60% in size; note: potency is the fitted concentration of half-maximal effect
[5] = qHTS assay to identify small molecule antagonists of the androgen receptor (AR) signaling pathway - cell viability counter screen (AID 743033; note: nearly all actives have a fitted effect of over 45% in size)
[6] = qHTS assay to identify small molecule antagonists of the androgen receptor (AR) signaling pathway using the MDA cell line - cell viability counter screen (AID 743041; note: nearly all actives have a fitted effect of over 45% in size)
Outline: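 qHTS viability read-out; MDA-kb2 AR-luc; R1881-stimulated; 16 h exposure at 37C, 0% CO2; CellTiter-Fluor, 30 min; fluorescence intensity.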

[7] = qHTS assay to identify small molecule antagonists of the thyroid receptor (TR) signaling pathway - cell viability counter screen (AID 743064); note: nearly all actives have a fitted effect of over 50% in size; note: potency is the fitted concentration of half-maximal effect
Outline: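 Plate GH3.TRE-Luc cells; incubate 4 h at 37 °C; add compound, then T3 to 1 nM final; incubate 23.5 h; add CellTiter-Fluor; incubate 30 min at 37 °C, 5% CO2; read fluorescence.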

[8] = qHTS assay to identify small molecule antagonists of the thyroid receptor (TR) signaling pathway (AID 743065); note: nearly all actives have a fitted effect of over 55% in size; note: potency is the fitted concentration of half-maximal effect
Outline: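 GH3.TRE-Luc rat pituitary cells carrying two TR response elements driving luciferase were plated for 4 h, given compound plus 1 nM T3 (final), and incubated 23.5 h at 37 C. ONE-Glo luminescence measured reporter inhibition; CellTiter-Fluor fluorescence tracked cytotoxicity.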

[9] = system: thyroid hormone receptor (rat, GH3 cells); experiment: qHTS assay to identify small molecule agonists of the thyroid receptor (TR) signaling pathway (AID 743066; calls by dose curve)
[10] = molecular target: Estrogen receptor (Homo sapiens) (UniProt P03372); experiment: qHTS assay to identify small molecule antagonists of the estrogen receptor alpha (ER-alpha) signaling pathway (AID 743069; active = well fitted curve in the direction sought with a large enough effect in the signal ratio in the repeat runs, not every such curve was filed as active; the % refers to the signal ratio)
Outline: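 Screening used a UAS-driven beta-lactamase reporter integrated into HEK293 cells expressing ER-alpha, stimulated with 17beta-estradiol alongside test compounds over 18 hr at 37C; signal came from LiveBLAzer B/G FRET fluorescence.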

[11] = qHTS assay to identify small molecule antagonists of the estrogen receptor alpha (ER-alpha) signaling pathway - cell viability counter screen (AID 743074; calls by dose curve; note: nearly all actives have a fitted effect of over 45% in size)
[12] = molecular target: Estrogen receptor (Homo sapiens) (UniProt P03372); experiment: qHTS assay to identify small molecule agonists of the estrogen receptor alpha (ER-alpha) signaling pathway (AID 743075; calls by dose curve)
[13] = molecular target: Estrogen receptor (Homo sapiens) (UniProt P03372); experiment: qHTS assay to identify small molecule agonists of the estrogen receptor alpha (ER-alpha) signaling pathway using the BG1 cell line (AID 743079); note: nearly all actives have a fitted effect of over 20% in size
[14] = qHTS assay to identify small molecule antagonists of the estrogen receptor alpha (ER-alpha) signaling pathway using the BG1 cell line (AID 743080; calls by dose curve;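 note: BG1 cells stimulated with 17beta-estradiol alongside compound; series mostly up to about 70 µM; nearly all actives have a fitted effect of over 25% in size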)
Outline: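 BG1-Luc-4E2 cells (endogenous full-length ER-alpha, 4xERE luciferase) hormone-starved 5 days in charcoal-stripped FBS, plated 4,000/well for 24 h, then compound plus 17beta-estradiol for 21.5 h at 37 C; ONE-Glo luminescence read.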

[15] = qHTS assay to identify small molecule antagonists of the estrogen receptor alpha (ER-alpha) signaling pathway using the BG1 cell line - cell viability counter screen (AID 743081);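 note: compound given together with 17beta-estradiol as the ER stimulus; series mostly up to about 70 µM; nearly all actives have a fitted effect of over 45% in size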
[16] = molecular target: Aromatase (Homo sapiens) (UniProt P11511); experiment: qHTS assay to identify aromatase inhibitors (AID 743083); note: series mostly up to about 70 µM; nearly all actives have a fitted effect of over 55% in size
[17] = molecular target: Androgen receptor (Homo sapiens) (UniProt P10275); experiment: qHTS assay to identify small molecule antagonists of the androgen receptor (AR) signaling pathway (AID 743035; active = well fitted inhibition curve with a large enough effect in the signal ratio in the repeat runs, not every such curve was filed as active; the % refers to the signal ratio)
Outline: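 In this cell-based reporter screen, compounds were tested in concentration series against R1881-activated HEK293 cells expressing beta-lactamase under UAS control; after 16 h at 37C, FRET substrate was added and fluorescence read 2 h later.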

[18] = molecular target: Androgen receptor (Homo sapiens) (UniProt P10275); experiment: qHTS assay to identify small molecule agonists of the androgen receptor (AR) signaling pathway (AID 743036; active = well fitted activation curve with a large enough effect in the signal ratio in the repeat runs, with a control signal flat, not every such curve was filed as active; the % refers to the signal ratio)
Outline: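 Reporter line: GeneBLAzer AR-UAS-bla-GripTite (HEK293). Steps: plate cells, 4 h rest, add compounds, 16 h at 37C, add LiveBLAzer B/G substrate, 2 h at RT, read fluorescence.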

[19] = molecular target: Androgen receptor (Homo sapiens) (UniProt P10275); experiment: qHTS assay to identify small molecule agonists of the androgen receptor (AR) signaling pathway using the MDA cell line (AID 743040; note: nearly all actives have a fitted effect of over 20% in size)
Outline: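 Agonist activity is measured as luciferase luminescence in human MDA-kb2 cells whose MMTV reporter responds to both AR and GR. Compounds in DMSO incubate 16 h at 37C, 0% CO2, and ONE-Glo is read after 30 min.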

[20] = molecular target: Androgen receptor (Homo sapiens) (UniProt P10275); experiment: qHTS assay to identify small molecule antagonists of the androgen receptor (AR) signaling pathway using the MDA cell line (AID 743042; note: nearly all actives have a fitted effect of over 55% in size)
Outline: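 MDA-kb2 cells (human breast carcinoma, stably carrying an MMTV-luciferase reporter responsive to AR and GR) were plated at 3,000 cells/well and preincubated 5 hr at 37C, then given compound plus R1881 agonist for 16 h. ONE-Glo luminescence was read.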

Measured: Potency

Chain of Aromatase (Homo sapiens) (P11511 whole entry, looked up): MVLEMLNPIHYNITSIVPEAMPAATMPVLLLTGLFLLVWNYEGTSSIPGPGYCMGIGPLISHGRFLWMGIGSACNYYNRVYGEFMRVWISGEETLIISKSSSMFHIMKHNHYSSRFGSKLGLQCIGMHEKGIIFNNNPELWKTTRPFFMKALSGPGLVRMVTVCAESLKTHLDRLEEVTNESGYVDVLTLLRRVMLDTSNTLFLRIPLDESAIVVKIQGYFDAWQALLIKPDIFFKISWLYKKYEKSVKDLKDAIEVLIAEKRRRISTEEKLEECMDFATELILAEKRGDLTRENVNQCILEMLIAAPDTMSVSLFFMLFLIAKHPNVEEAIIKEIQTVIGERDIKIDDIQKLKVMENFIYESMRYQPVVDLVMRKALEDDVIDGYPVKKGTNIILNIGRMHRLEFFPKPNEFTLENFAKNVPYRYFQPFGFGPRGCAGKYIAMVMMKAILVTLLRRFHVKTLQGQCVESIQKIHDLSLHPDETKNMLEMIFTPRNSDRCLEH
Chain of Estrogen receptor (Homo sapiens) (P03372 whole entry, looked up): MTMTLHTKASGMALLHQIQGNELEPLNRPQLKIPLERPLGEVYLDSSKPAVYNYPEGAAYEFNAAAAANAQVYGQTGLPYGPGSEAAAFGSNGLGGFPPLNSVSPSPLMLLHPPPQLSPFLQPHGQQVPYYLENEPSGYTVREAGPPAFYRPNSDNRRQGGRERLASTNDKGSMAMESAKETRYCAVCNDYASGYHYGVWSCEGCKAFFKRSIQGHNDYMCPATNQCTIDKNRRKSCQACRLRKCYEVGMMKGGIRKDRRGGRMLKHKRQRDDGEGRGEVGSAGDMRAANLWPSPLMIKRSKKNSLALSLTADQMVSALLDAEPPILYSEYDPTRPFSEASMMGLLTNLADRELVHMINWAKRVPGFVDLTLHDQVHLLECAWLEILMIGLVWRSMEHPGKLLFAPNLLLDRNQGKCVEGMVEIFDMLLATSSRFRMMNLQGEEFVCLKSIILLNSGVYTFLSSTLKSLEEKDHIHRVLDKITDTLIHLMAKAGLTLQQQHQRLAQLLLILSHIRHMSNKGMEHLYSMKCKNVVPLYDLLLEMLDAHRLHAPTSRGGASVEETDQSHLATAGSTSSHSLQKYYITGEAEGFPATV
Chain of Androgen receptor (Homo sapiens) (P10275 whole entry, looked up): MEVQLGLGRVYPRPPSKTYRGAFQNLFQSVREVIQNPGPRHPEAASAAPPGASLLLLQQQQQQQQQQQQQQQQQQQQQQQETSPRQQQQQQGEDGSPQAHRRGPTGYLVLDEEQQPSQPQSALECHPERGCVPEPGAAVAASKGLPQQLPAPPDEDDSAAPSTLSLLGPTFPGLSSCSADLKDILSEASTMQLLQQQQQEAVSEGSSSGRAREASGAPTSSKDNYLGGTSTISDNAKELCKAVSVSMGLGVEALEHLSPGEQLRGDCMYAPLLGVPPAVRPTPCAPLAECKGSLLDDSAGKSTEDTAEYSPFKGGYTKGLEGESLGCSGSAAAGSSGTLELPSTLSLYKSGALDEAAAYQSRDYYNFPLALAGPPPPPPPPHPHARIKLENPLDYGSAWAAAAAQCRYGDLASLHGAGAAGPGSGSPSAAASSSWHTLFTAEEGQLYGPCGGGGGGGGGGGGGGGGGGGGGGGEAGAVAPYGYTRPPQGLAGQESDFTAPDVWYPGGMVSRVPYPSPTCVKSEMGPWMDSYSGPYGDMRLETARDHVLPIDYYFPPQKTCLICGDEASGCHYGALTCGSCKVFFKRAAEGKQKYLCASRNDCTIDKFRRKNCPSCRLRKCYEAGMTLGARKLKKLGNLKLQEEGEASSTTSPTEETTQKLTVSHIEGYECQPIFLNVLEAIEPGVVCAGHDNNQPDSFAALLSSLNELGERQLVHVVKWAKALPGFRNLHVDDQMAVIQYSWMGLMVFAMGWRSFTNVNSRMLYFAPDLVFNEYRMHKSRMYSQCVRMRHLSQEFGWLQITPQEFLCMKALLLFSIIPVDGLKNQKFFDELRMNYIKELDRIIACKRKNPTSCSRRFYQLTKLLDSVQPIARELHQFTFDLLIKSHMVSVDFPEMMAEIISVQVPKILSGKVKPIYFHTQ

c1cnc(N2CCN(Cc3ccc4c(c3)OCO4)CC2)nc1
not listed: [17] | [18] | [19] | [20]
inactive: all other assays above

CO[Si](CCCOCC1CO1)(OC)OC (configuration not stated)
active: [3] 38.6 µM
not listed: [17] | [18] | [19] | [20]
inactive: all other assays above

C[C@@H]1CCN(C(=O)[C@H](CCCN=C(N)N)NS(=O)(=O)c2cccc3c2NC[C@H](C)C3)[C@@H](C(=O)O)C1
not listed: [17] | [18] | [19] | [20]
inactive: all other assays above

O=C[C@H](O)[C@@H](O)[C@H](O)[C@H](O)CO
not listed: [17] | [18] | [19] | [20]
inactive: all other assays above

CC(=O)Nc1ccc(S(N)(=O)=O)cc1
inactive: all assays above

CN(C)CCCSc1ccccc1NC(=O)/C=C/c1ccccc1
active: [2] 26.6 µM | [3] 13.3 µM | [4] 29.8 µM | [7] 26.6 µM | [8] 23.7 µM
not listed: [11] | [15] | [17] | [18] | [19] | [20]
inactive: all other assays above

COc1ccccc1OCC(O)CN1CCN(CC(=O)Nc2c(C)cccc2C)CC1 (configuration not stated)
not listed: [17] | [18] | [19] | [20]
inactive: all other assays above

Cn1cc(S(C)=O)c(=O)c2ccc(F)cc21 (configuration not stated)
not listed: [11] | [15] | [17] | [18] | [19] | [20]
inactive: all other assays above

CC/C=C\CCOC(C)=O
not listed: [17] | [18] | [19] | [20]
inactive: all other assays above

Nc1cc(=O)[nH]c(N)n1
not listed: [17] | [18] | [19] | [20]
inactive: all other assays above

CCC(C)C1CCCCC1=O (configuration not stated)
not listed: [14] | [17] | [18] | [19] | [20]
inactive: all other assays above

CC(=O)c1ccccc1O
not listed: [11] | [14] | [17] | [18] | [19] | [20]
inactive: all other assays above

CCc1nccnc1CC
not listed: [13] | [17] | [18] | [19] | [20]
inactive: all other assays above

CC(C[N+](C)(C)C)OC(N)=O (configuration not stated)
not listed: [17] | [18] | [19] | [20]
inactive: all other assays above

O=c1cc(CO)occ1O
not listed: [17] | [18] | [19] | [20]
inactive: all other assays above

NS(=O)(=O)c1cc(C(=O)O)cc(N2CCCC2)c1Oc1ccccc1
not listed: [14] | [17] | [18] | [19] | [20]
inactive: all other assays above

OCCOc1ccc(OCCO)cc1
not listed: [14] | [17] | [18] | [19] | [20]
inactive: all other assays above

CC(C)c1cc2c(cc1S(=O)(=O)O)[C@@]1(C)CCC[C@@](C)(C(=O)O)[C@@H]1CC2
not listed: [17] | [18] | [19] | [20]
inactive: all other assays above

O=Cc1cccc([N+](=O)[O-])c1
not listed: [11] | [17] | [18] | [19] | [20]
inactive: all other assays above

CN1CCCC1
not listed: [11] | [17] | [18] | [19] | [20]
inactive: all other assays above

O=C1CCCCCCCCCCCN1
not listed: [17] | [18] | [19] | [20]
inactive: all other assays above

O=C(O)c1ccccc1OP(=O)(O)O
not listed: [17] | [18] | [19] | [20]
inactive: all other assays above

CCCc1cc(C(N)=S)ccn1
not listed: [14] | [17] | [18] | [19] | [20]
inactive: all other assays above

OCCCC1CCCCC1
not listed: [14] | [17] | [18] | [19] | [20]
inactive: all other assays above

C=CCS(=O)(=O)O
not listed: [14] | [17] | [18] | [19] | [20]
inactive: all other assays above

NCCCNCCSP(=O)(O)O
not listed: [14] | [17] | [18] | [19] | [20]
inactive: all other assays above

CCCCCOC(=O)CCCCC
not listed: [11] | [17] | [18] | [19] | [20]
inactive: all other assays above

CN(C)CCCNCCCN(C)C
not listed: [14] | [17] | [18] | [19] | [20]
inactive: all other assays above

CC(C)OC(=O)c1ccccc1
not listed: [11] | [17] | [18] | [19] | [20]
inactive: all other assays above

CC(C(=O)O)c1ccc(CC2CCCC2=O)cc1 (configuration not stated)
not listed: [14] | [17] | [18] | [19] | [20]
inactive: all other assays above

CCOC(=O)c1cccc(N)c1
not listed: [13] | [14] | [17] | [18] | [19] | [20]
inactive: all other assays above

CCOC(=O)CCC(C)=O
not listed: [13] | [17] | [18] | [19] | [20]
inactive: all other assays above

CN1C(=O)N(C)C(O)C1O (configuration not stated)
not listed: [14] | [17] | [18] | [19] | [20]
inactive: all other assays above

O=C1CCCN1C1CCCCC1
not listed: [14] | [17] | [18] | [19] | [20]
inactive: all other assays above

CCOC(=O)c1ccc(C)cc1
not listed: [11] | [17] | [18] | [19] | [20]
inactive: all other assays above

C=C[Si](OC(=C)C)(OC(=C)C)OC(=C)C
not listed: [13] | [14] | [17] | [18] | [19] | [20]
inactive: all other assays above

O=C1OC(=O)C2CCCCC12 (configuration not stated)
not listed: [14] | [17] | [18] | [19] | [20]
inactive: all other assays above
